Assay [1] can be described thus: viability loss in pontine glioma line – cell-based, SU-DIPG-XVII, MIPE5.0, CellTiter-Glo, qHTS, dose response (AID 1347060; cut-off not given, nearly all actives have AC50 up to about 26 µM;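 further: cells exposed to compound for 48 hours before viability readout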). The note with it: CellTiter-Glo ATP luminescence. For orientation: Cellular ATP, detected with luciferase, serves as a proxy for viable cell number.
A short description of assay [2]: viability loss in pontine glioma line – cell-based, JHH-DIPG-1, MIPE4.0, CellTiter-Glo, qHTS, dose response (AID 1347062; cut-off not given, nearly all actives have AC50 up to about 27 µM;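 further: cells exposed to compound for two days before readout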). The note with it: JHH-DIPG-1 viability, CellTiter-Glo ATP luminescence.
Assay [3] in a line: viability loss in pontine glioma line – cell-based, SU-DIPG-IV, MIPE4.0, CellTiter-Glo, qHTS, dose response (AID 1347063; cut-off not given, nearly all actives have AC50 up to about 30 µM;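 further: compound exposure lasted 48 hours before the viability readout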). The note with it: CellTiter-Glo ATP luminescence.
A short description of assay [4]: viability loss in pontine glioma line – cell-based, SU-DIPG-XXV, MIPE5.0, CellTiter-Glo, qHTS, dose response (AID 1347065; cut-off not given, nearly all actives have AC50 up to about 26 µM;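 further: cells exposed to compound for 48 hours before ATP readout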). The note with it: CellTiter-Glo ATP luminescence.
The nature of assay [5]: growth inhibition of DIPG cells – cell-based, MIPE5.0 library, qHTS (AID 1347068; cut-off not given, nearly all actives have IC50 up to about 30 µM;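 further: cells exposed to compound for 48 hours before viability readout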). The note with it: SU-DIPG-XXV viability. For orientation: qHTS replaces the single test concentration by a dilution series.
Assay [6] is described as follows: growth inhibition of DIPG cells – cell-based, MIPE4.0 library, CellTiter-Glo luminescence, qHTS (AID 1347066; cut-off not given, nearly all actives have AC50 up to about 30 µM;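 further: cells exposed to compound for 48 hours before readout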). The note with it: SU-DIPG-VI viability, CellTiter-Glo ATP luminescence.
Assay [7] can be described thus: JHH-DIPG-1 glioma cell viability, MIPE5.0 library, CellTiter-Glo luminescence, qHTS (AID 1347067; cut-off not given, nearly all actives have AC50 up to about 26 µM;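 further: cells exposed to compound for 48 hours before readout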). The note with it: JHH-DIPG-1 glioma viability, CellTiter-Glo ATP luminescence.
Assay [8] in a line: viability loss with induced miR-34 in A549 – imaging, A549 dox-inducible miR-34, nuclei and caspase counts, primary screen (AID 1347080;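 active means compounds whose cell count with miR-34 switched on is under 0.7 times the count with it off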). The note with it: A549 miR-34 inducible, Hoechst nuclei count, 48 h.
Assay [9] can be described thus: MELAS cybrid and Rieske KO viability enhancers – cell-based, MELAS cybrids, Rieske KO mouse fibroblasts, CellTiter-Glo, primary screen (AID 1508586;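 active means mean z-score across replicates of 1.96 or higher in either the MELAS or the Rieske mutant cell line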;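 further: z relative to plate mean and SD of compound and empty wells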). The note with it: low glucose.
Assay [10] can be described thus: drug combination growth inhibition, ovarian cancer – cell-based, oncology-focused library, rucaparib conditional, profiling panel (AID 1508598). The note with it: patient-derived ovarian cancer cells, CellTiter-Glo viability, 144 h, stronger effect = lower value.
[11] abbreviates: stronger effect = lower value, cell number ratio, induced over uninduced.
Where [12] appears, read: measured here: relative caspase fold change +Dox/-Dox.
Where [13] appears, read: measured here: total cells with miR-34 induction, stronger effect = lower value.
Setting [14] is: measured here: total cells without miR-34 induction.
The mark [15] stands for this setting: MELAS cybrid survival, CellTiter-Glo 48 h, stronger effect = higher value.
Setting [16] is: Rieske KO mouse fibroblast survival, CellTiter-Glo 72 h.

Results filed as inconclusive are left out. Active and inactive are the calls of the source.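 How the source made its calls, unless noted: active means normalized viability below 100% at a tested concentration; inactive means the rest.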

Data on three compounds can be found in PubChem BioAssay.

Broadly, the AC50 is the concentration at which the activity in the assay is half-maximal. Usually IC50 stands for the concentration at which inhibition is half-maximal. Broadly, the viability is a read-out of living cells in per cent, often relative to untreated cells.

Take `COc1cc2c(NC3CCN(C(C)C)CC3)nc(C3CCCCC3)nc2cc1OCCCN1CCCC1`: the AC50 was 23.5 µM (active) in assay [1], 8.33 µM (active) in assay [2], 18.7 µM (active) in assay [3] and 20.9 µM (active) in [4]. In assay [5], the IC50 is 23.5 µM (active).

In the case of `O=C1NCCc2[nH]c(-c3ccncc3)cc21`, the AC50 was 3.72 µM (active) in assay [1]; 3.32 µM (active) in assay [2]; 2.64 µM (active) in assay [3]; 2.09 µM (active) in assay [4]; 3.32 µM (active) in assay [7]. Also, the outcome in assay [6] was inactive. Further, the IC50 in assay [5] is 5.25 µM (active). In addition, the fold change was 1.04 (inactive) in assay [8] (setting [11]) and 0.743 in [8] (setting [12]). Further, the cell count in assay [8] (setting [13]) was 2250; in assay [8] (setting [14]) it was 2160. The z-score in assay [9] (setting [15]) is 0.826 (inactive); in [9] (setting [16]), -3.11.

Take `C#Cc1cccc(Nc2ncnc3cc(OCCOC)c(OCCO)cc23)c1`: the AC50 was 11.8 µM (active) in assay [1]; 6.62 µM (active) in assay [2]; 2.96 µM (active) in assay [3]; 7.42 µM (active) in assay [4]; 2.63 µM (active) in assay [7]. For the same compound, in [6], the call was inactive. Besides, the fold change in assay [8] (setting [11]) is 0.787 (inactive); in assay [8] (setting [12]), 0.554. The cell count was found to be 2660 in assay [8] (setting [13]) and 3380 in [8] (setting [14]). For the same compound, the z-score in assay [9] (setting [15]) was -0.467 (inactive); in [9] (setting [16]) it was -0.287. In addition, the viability in [10] (at 0.000305 µM, OCI-C5x cells, with rucaparib 10 µM, 100% = cells with rucaparib alone) was 118% (inactive); in assay [10] (at 0.000305 µM, OCI-C5x cells, without rucaparib) it was 140% (inactive); in [10] (at 0.000305 µM, OCI-P5x cells, with rucaparib 20 µM, 100% = cells with rucaparib alone), 109% (inactive); in assay [10] (at 0.000305 µM, OCI-P5x cells, without rucaparib) it was 119% (inactive); in assay [10] (at 0.00122 µM, OCI-C5x cells, with rucaparib 10 µM, 100% = cells with rucaparib alone), 113% (inactive); in assay [10] (at 0.00122 µM, OCI-C5x cells, without rucaparib), 143% (inactive). For the same compound, the viability in [10] (at 0.00122 µM, OCI-P5x cells, with rucaparib 20 µM, 100% = cells with rucaparib alone) was 109% (inactive); in assay [10] (at 0.00122 µM, OCI-P5x cells, without rucaparib), 114% (inactive); in assay [10] (at 0.00488 µM, OCI-C5x cells, with rucaparib 10 µM, 100% = cells with rucaparib alone) it was 119% (inactive); in assay [10] (at 0.00488 µM, OCI-C5x cells, without rucaparib), 127% (inactive); in assay [10] (at 0.00488 µM, OCI-P5x cells, with rucaparib 20 µM, 100% = cells with rucaparib alone) it was 106% (inactive); in assay [10] (at 0.00488 µM, OCI-P5x cells, without rucaparib), 109% (inactive). Also, the viability in [10] (at 0.0195 µM, OCI-C5x cells, with rucaparib 10 µM, 100% = cells with rucaparib alone) is 108% (inactive); in assay [10] (at 0.0195 µM, OCI-C5x cells, without rucaparib) it was 120% (inactive); in [10] (at 0.0195 µM, OCI-P5x cells, with rucaparib 20 µM, 100% = cells with rucaparib alone), 103% (inactive); in assay [10] (at 0.0195 µM, OCI-P5x cells, without rucaparib) it was 107% (inactive); in [10] (at 0.0781 µM, OCI-C5x cells, with rucaparib 10 µM, 100% = cells with rucaparib alone), 113% (inactive); in [10] (at 0.0781 µM, OCI-C5x cells, without rucaparib), 129% (inactive). For the same compound, the viability was 96.3% (active) in assay [10] (at 0.0781 µM, OCI-P5x cells, with rucaparib 20 µM, 100% = cells with rucaparib alone); 106% (inactive) in assay [10] (at 0.0781 µM, OCI-P5x cells, without rucaparib); 100% (active) in assay [10] (at 0.313 µM, OCI-C5x cells, with rucaparib 10 µM, 100% = cells with rucaparib alone); 102% (inactive) in assay [10] (at 0.313 µM, OCI-C5x cells, without rucaparib); 97.1% (active) in assay [10] (at 0.313 µM, OCI-P5x cells, with rucaparib 20 µM, 100% = cells with rucaparib alone); 100% (inactive) in assay [10] (at 0.313 µM, OCI-P5x cells, without rucaparib). The viability in assay [10] (at 1.25 µM, OCI-C5x cells, with rucaparib 10 µM, 100% = cells with rucaparib alone) was 78.3% (active); in assay [10] (at 1.25 µM, OCI-C5x cells, without rucaparib), 95.1% (active); in assay [10] (at 1.25 µM, OCI-P5x cells, with rucaparib 20 µM, 100% = cells with rucaparib alone), 85.9% (active); in [10] (at 1.25 µM, OCI-P5x cells, without rucaparib), 93.4% (active); in [10] (at 5 µM, OCI-C5x cells, with rucaparib 10 µM, 100% = cells with rucaparib alone), 54.8% (active); in assay [10] (at 5 µM, OCI-C5x cells, without rucaparib), 52.7% (active). The viability in assay [10] (at 5 µM, OCI-P5x cells, with rucaparib 20 µM, 100% = cells with rucaparib alone) was 68.7% (active); in assay [10] (at 5 µM, OCI-P5x cells, without rucaparib), 64.5% (active).
